Laboratory results taken from PubChem BioAssay AID651597 (National Center for Advancing Translational Sciences (NCATS), 2012).
Among all 1,100 compounds or so, about 390 (35%) were called active. Roughly 30% stayed inconclusive and do not appear here. Some of the results follow. A number with no mark means an inactive call. The call rests on the fitted dose curve; in most records, active means well fitted inhibition curve with a large enough effect; inconclusive means small, poorly fitted or top-dose-only effect; inactive means flat fitted curve, though single readings scatter.

Molecular target: Luciferin 4-monooxygenase (Photinus pyralis) (UniProt P08659)
Test: qHTS of Nrf2 Activators: Hit Validation in Secondary FLuc Assay; further: nearly all actives have a fitted effect of over 65% in size
Settings: firefly luciferase inhibition counter-screen, luminescence; series mostly up to 57.5 µM; activity, negative = inhibition: at the top concentration
Procedure, shortened: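 Counter-screen on purified firefly luciferase with ATP and D-luciferin at Km concentrations; compounds flagged if they inhibit the enzyme, indicating possible reporter stabilization rather than ARE activation.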
On the % scale 0 is the no-effect control and ±100 the full control effect; potency means the concentration at half of the fitted maximal effect.

Compound	Potency	activity, negative = inhibition
O=C1N/C(=N\N=C\c2ccco2)SC1Cc1ccc(F)cc1 (configuration not stated)	–	-17.3%
Cc1noc(C)c1COc1ccccc1C(=O)NNC(=O)c1ccccc1F	–	-1.09%
Cn1c(NCc2ccc3occc3c2)nc2cc(-c3cccc(C(F)(F)F)c3)sc2c1=O	–	-5.21%
O=C(CSc1nccc(-c2cccs2)n1)Nc1cccc(Cl)c1	–	-5.97%
Cc1c(Nc2nc3ccccc3n3cnnc23)cccc1[N+](=O)[O-]	–	0.0637%
COc1ccc2oc3cc(Cl)ccc3c(=O)c2c1	1.69 µM (active)	–
CC(=O)OC1(C(C)=O)CCC2C3CC(C(F)(F)F)C4=CC(=O)CCC4(C)C3CCC21C (configuration not stated)	–	-0.683%
COC(=O)c1sccc1NC(=O)c1ccc(Br)s1	–	-17.3%
O=C(Cn1cnc2ccccc21)N/N=C/C(Br)=C/c1ccccc1	–	-29.9%
CC(=O)N(/N=C1\Sc2ccccc2C1=O)c1ccccc1	0.301 µM (active)	–
CCNc1ccc(-c2nc(-c3ccco3)no2)cc1[N+](=O)[O-]	0.19 µM (active)	–
Cc1ccc(C(=O)/C=C/c2ccc(-c3ccccc3[N+](=O)[O-])o2)cc1	2.69 µM (active)	–
COc1ccc(NC(=O)c2cc(-c3cccs3)on2)c(OC)c1	–	-23.9%
CCOc1ccsc1C(=O)NNC(=O)c1ccco1	–	4.68%
Cc1ccc(C(=O)N/N=C/c2ccc(-c3ccc(Br)cc3[N+](=O)[O-])o2)o1	3.79 µM (active)	–
O=[N+]([O-])c1ccc(/C=N/Nc2ccc3ccccc3c2)o1	1.69 µM (active)	–
COc1ccccc1-c1nnc(NC(C)=O)s1	2.69 µM (active)	–
COC(=O)c1ccccc1NC(=O)/C=C/c1ccco1	8.49 µM (active)	–
O=C(/C=C/c1ccccc1)Nc1ncn[nH]1	10.7 µM (active)	–

Compound	Potency	activity, negative = inhibition
COc1cc2c(cc1OC)/C(=C/c1ccc(Cl)cc1)C(=O)OC2	–	-15.1%
CCNc1nc(NCC)nc(N(C)/N=C/c2ccco2)n1	–	0.966%
CCCNC(=O)c1ccc(S(=O)(=O)c2ccc(OC)cc2)c([N+](=O)[O-])c1	–	-1.58%
COc1ccc(Cl)cc1NC(=O)c1cc(-c2ccccc2O)n[nH]1	–	-23.7%
O=C(Nc1cnc2ccccc2c1)c1ccco1	1.35 µM (active)	–
CC1CN(c2sc(S(C)(=O)=O)nc2S(=O)(=O)c2ccc(Cl)cc2)CC(C)O1 (configuration not stated)	–	-28.1%
Clc1ccsc1-c1csc(-c2cccnc2)n1	3.38 µM (active)	–
N/C(=N\OC(=O)c1ccccc1Cl)c1ccncc1	4.78 µM (active)	–
C=C1C2=C(C(=O)N1OC)[C@@H](O)[C@@](C)(O)[C@@H](CCCCC)O2	–	1.91%
CN(C)c1oc(/C=C/c2ccccc2)nc1C#N	8.49 µM (active)	–
O=c1c(Cl)c(N/N=C/c2ccc(Cl)cc2)cnn1-c1ccccc1	19 µM (active)	–
C(=N\Nc1nc2ccccc2[nH]1)/c1c[nH]c2ccccc12	1.35 µM (active)	–
Cc1n[nH]c(=S)n1/N=C/c1ccc(-c2ccccc2[N+](=O)[O-])o1	9.53 µM (active)	–
Cc1ccccc1C(=O)Nc1nc2c(C)csc2c(=O)s1	–	-24%
O=C(c1ccco1)c1cn(CC(=O)N2CCCc3ccccc32)c2ccccc12	–	-29.5%
Cc1cccc(CC2S/C(=N/N=C/c3ccco3)NC2=O)c1 (configuration not stated)	–	-7.31%
O=C(CSc1nccc(-c2cccs2)n1)Nc1ccc(F)c(Cl)c1	–	0.686%
CCN(CC)c1ccc2c(c1)oc(=O)c1c(Cl)cc(=O)oc12	6.01 µM (active)	–
O=C(Nc1ccc(N2CCN(C(=O)c3ccc(Cl)cc3)CC2)cc1)c1ccc([N+](=O)[O-])o1	–	-19.8%

Compound	Potency	activity, negative = inhibition
FC(F)(F)c1cc(-c2ccco2)nc(-n2nnc3ccccc32)n1	–	-18.6%
CCc1nn2c(-c3ccco3)ccnc2c1-c1ccccc1	–	6.51%
C/C(=N\NC(=O)c1cccc(Br)c1)c1ccccn1	8.49 µM (active)	–
Nc1c(C(=O)C2CC2)sc2nc(-c3cccs3)cc(C(F)(F)F)c12	–	-23.9%
CCOc1cc2ccccc2cc1C(=O)Nc1ccccn1	5.36 µM (active)	–
c1ccc(-c2noc(-c3cccc4ccccc34)n2)cc1	0.953 µM (active)	–
Cc1ccccc1CS(=O)(=O)c1cnc2ccccc2n1	–	-24.2%
COc1ccccc1NC(=O)CSc1ccc(-c2ccco2)nn1	15.1 µM (active)	–
COc1cccc(NC(=O)c2cc(Cl)nnc2Cl)c1	–	-19.3%
O=[N+]([O-])c1ccccc1C=NNc1ccccc1	2.69 µM (active)	–
CCn1c(/C=C/c2ccccc2)nc2ccccc2c1=O	–	-25.2%
Cn1ccsc1=NC(=O)c1ccc([N+](=O)[O-])o1	–	-21.8%
O=C(/C=C/c1ccc(-c2ccccc2[N+](=O)[O-])o1)c1ccc(Br)cc1	6.01 µM (active)	–
COc1ncccc1-c1cc2nc(NCCNC(C)=O)n(C)c(=O)c2s1	15.1 µM (active)	–
O=C(/C=C/Nc1ccc(F)cc1)c1cccs1	0.19 µM (active)	–
NS(=O)(=O)c1ccc(O)c(NC(=O)c2ccc([N+](=O)[O-])o2)c1	16.9 µM (active)	–
FC(F)(F)c1ccccc1Cc1c(-c2ccccc2)nc2c3ccccc3ccn12	5.36 µM (active)	–
Cc1cccc(C)c1OCC(=O)N/N=C/C=C/c1ccco1	–	-26.1%
O=C(CSc1nccc(-c2cccs2)n1)Nc1cccc(Cl)c1Cl	–	-6.99%
